# Screens as filed in PubChem.
# IP6K1 inh: blocks human inositol hexakisphosphate kinase 1. Q92551. IP6K1 kinase, ADP-Glo luminescence, 2 h; hits give low values. activity change, % (series mostly up to about 58 µM). hit rate 0.81% among 140,000; in the data active = activity change below about -25%; also: % is scaled to controls: 0 for no effect and ±100 for the full control effect
# Target sequence (Q92551 whole entry, looked up): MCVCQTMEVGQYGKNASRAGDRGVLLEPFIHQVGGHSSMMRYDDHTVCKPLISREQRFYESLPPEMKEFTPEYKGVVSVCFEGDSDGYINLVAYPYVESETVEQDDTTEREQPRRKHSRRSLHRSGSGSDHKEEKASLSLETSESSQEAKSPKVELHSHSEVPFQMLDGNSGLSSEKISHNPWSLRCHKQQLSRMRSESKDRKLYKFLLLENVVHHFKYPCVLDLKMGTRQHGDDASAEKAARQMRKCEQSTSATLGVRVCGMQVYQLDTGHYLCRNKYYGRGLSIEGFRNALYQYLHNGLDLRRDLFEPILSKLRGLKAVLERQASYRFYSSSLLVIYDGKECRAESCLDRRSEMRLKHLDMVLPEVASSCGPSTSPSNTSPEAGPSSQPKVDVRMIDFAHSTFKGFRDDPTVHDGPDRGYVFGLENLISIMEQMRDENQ
#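 ADP-Glo luminescence measures ADP made by human IP6K1 during a 2 h RT reaction with ATP/IP6 (mix at 1.3 mM/130 uM); top library doses 57.5 and 19.1 uM final.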
# SNCA viab count: counter-screen for SNCA expression inhibitors: cell viability | AID 1671193 | hit rate 0.12% among 150,000 | Potency, µM (titrated, usually from 57.1 µM), inactives show at the top dose activity change, negative = cytotoxicity, usual class: cytotoxic | HEK-293-SNCA-luc viability, GF-AFC fluorescence, 24 h;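 also: potency is read from the fitted curve at half-maximal effect; 0% = DMSO-treated cells and -100% = medium-only wells without cells; nearly all actives have a fitted effect of over 30% in size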
#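 Cytotoxicity counterscreen: after 24 h compound treatment of genome-edited SNCA-luciferase HEK-293 cells, live-cell protease substrate GF-AFC read by fluorescence after 30 min; activity scaled between DMSO (0%) and medium-only (-100%), curves Hill-fitted.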
# SNCA expr inhib: inhibitors of alpha-synuclein (SNCA) gene expression; HEK-293 SNCA-luciferase knock-in, luminescence, 24 h; Potency, µM (titrated, usually from 57.2 µM), without a hit: at the highest dose activity change, negative = inhibition, hits mostly inhibitors; hit rate 0.17% among 140,000;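 also: potency is read from the fitted curve at half-maximal effect; plate controls were DMSO cells for no effect and cell-free wells for full effect; nearly all actives have a fitted effect of over 45% in size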
# KDM5B inh: blocks human KDM5B histone demethylase activity. hit rate 2.6% among 220,000. AID 1347165. KDM5B demethylase, FDH-coupled NADH fluorescence (FDH is formaldehyde dehydrogenase). Q9UGL1. Potency, µM (doses to about 57.7 µM), usual class: inhibitors; also: potency is read from the fitted curve at half-maximal effect; 0% is about no effect; nearly all actives have a fitted effect of over 70% in size
#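 Inhibition is measured as reduced NADH fluorescence generation from FDH coupling to formaldehyde release. Truncated KDM5BΔAP at 200 nM final acts on H3K4me3 peptide (12.5 µM in substrate mix) in pH 7.5 HEPES buffer with Tween-20, 30 min, room temperature.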
# An asterisk follows results filed as active; i = inactive; ? = inconclusive; nt = not tested or not shown; ! = not confirmed by another sample; [ ] = another dose, or the depositor's remark. Only some compounds are listed: those with a hit (about 2.8% of all), similar ones and a draw of the others. Unless noted, calls follow the shape of the dose curve; as a rule, active = well fitted curve in the direction sought with a large enough effect; inconclusive = small, poorly fitted or top-dose-only effect, or another doubt; inactive = no such curve, though single readings can be large; an effect the other way counts as inactive or inconclusive.
SMILES,IP6K1 inh,SNCA viab count,SNCA expr inhib,KDM5B inh
C[S+](=O)([O-])CCn1ncc2cc(OCc3cccc(-c4ccc(F)cc4)c3)ccc21,-3,-21%[87.6 µM],-6%[87.6 µM],35µM*
Cc1ccc(CNC(=O)c2c(C)sc3ccn(CC(C)C)c(=O)c23)o1,-1,6%,-23%,25µM*
Brc1ccc(CN2CCC(c3nc4ncccc4[nH]3)C2)cc1 (stereo not drawn),2,-2%,0%,20µM*!
COc1ccc(C(=O)N2CCCN(c3nnc4ccccn34)CC2)cc1F,6,?,-19%,25µM*
O=C(NCc1cccnc1)c1nc(-c2cccc(C(F)(F)F)c2)c2cnccn12,12,5%,14%,28µM*
CC(=O)Nc1cccc(-c2nc(N3CCOCC3)cc3c2CN(Cc2cnn(C)c2)C3=O)c1,18,14%,16%,28µM*
OCC1CN(c2ncccn2)CC12CCN(Cc1ccsc1)CC2 (stereo not drawn),10,7%,10%,32µM*
Cc1cccc(C(=O)NC(C)C(=O)OC(C)C(N)=O)c1 (stereo not drawn),nt,nt,nt,i
Cc1ncc(CO)c(CN2CCC3(Cc4ccccc4CNC3=O)C2)c1O (stereo not drawn),0,-4%,-9%,79µM*
COc1ccc(CN2CCn3c(nnc3C3CCNCC3)C2)cc1,3,5%,34%,i
CN(C)C(=O)c1ccc2c(c1)n(Cc1cccc(F)c1)c(=O)c1ccnn12,-9,-5%,14%,32µM*
C#CCNC(=O)c1nc(-c2ccc(Cl)cc2Cl)c2ccccn12,10,-13%,?,89µM*
CC(=O)NCC(=O)N1CCCn2cc(-c3cccc(C#N)c3)nc21,10,-11%,-19%,i
CCc1ccc(NC(=O)C2CC(=O)N(c3n[nH]c4cccc(F)c34)C2)cc1 (stereo not drawn),-4,12%,-4%,35µM*
O=C1c2cc(N3CCOCC3)nc(-c3ccccc3F)c2CN1CC1CC1,12,-18%[87.6 µM],1%[87.6 µM],40µM*
CN1Cc2cccn2CC1CNC(=O)C1(S(=O)(=O)c2ccc(Cl)cc2)CC1 (stereo not drawn),14,6%,-18%,14µM*
O=C(Nc1ccc(F)cc1)c1cnn2ncccc12,7,-8%[87.6 µM],118%[87.6 µM],?
N#Cc1cccc(-c2ccnc(N[C@H]3CO[C@H]4[C@@H]3OC[C@@H]4NC(=O)c3ccc4c(c3)OCO4)n2)c1,-1,-29%,-11%,?
CC1=C[C@@H](CNC(=O)c2cnccn2)[C@H](C(C)C)C[C@H]1Cc1nc2ccc(C)cc2[nH]1,0,40µM*,-30%[87.6 µM],i
Cn1ncc2c(C(=O)NCc3ccc(F)cc3)cc(-c3ccc(C(F)(F)F)cc3)nc21,-7,nt,nt,nt
COc1ccc(OC)c(CNC(=O)c2nn(C)c3c2CSc2ccccc2-3)c1,35,11%,-6%,?
COc1ncccc1N1CC2(COCC(=O)N(Cc3cccc(OC(F)(F)F)c3)C2)C1,1,-5%[87.6 µM],-3%[87.6 µM],7.1µM*
Cc1nc2cnccn2c1C(=O)NCc1cccc(F)c1,-4,nt,nt,nt
O=C(CCn1ccn2nc3c(c2c1=O)CCCC3)NCc1ccc(F)c(Cl)c1,2,-15%,43%,i
O=C(O)c1ccc(Cc2ccccc2)o1,nt,nt,nt,i
SMILES,IP6K1 inh,SNCA viab count,SNCA expr inhib,KDM5B inh
COc1ccc(CCNC(=O)c2ccc3nnc(-c4cc(C(F)(F)F)cc(C(F)(F)F)c4)n3c2)cc1,-9,-22%,?,nt
O=C(NC1CCC(O)CC1)c1ccc(-c2ncc3cnc(-c4cccc(F)c4)cn23)cc1 (stereo not drawn),-8,-15%[87.6 µM],3%[87.6 µM],22µM*
FC(F)(F)c1ccc(/C=N/Nc2c(Cl)cc(Cl)cc2Cl)cc1,nt,nt,nt,i
CC(OC(=O)c1n[nH]c(=O)c2ccccc12)C(=O)Nc1cc(F)ccc1F (stereo not drawn),nt,nt,nt,i
COc1ccc(Cl)cc1-c1ccc2c(c1)C(=O)N1CCN(C(=O)C3CCCC3)C[C@H]1C(=O)N2,4,5%,14%,20µM*
CCNc1ncnc2sc3c(c12)CCN(Cc1ccncc1)C3,-8,-25%,-32%,25µM*
O=C(NCCNC(=O)c1cccnc1)c1ccc(-c2cccc(C(F)(F)F)c2)cc1,-2,nt,nt,nt
CC(=O)N1C[C@@H]2CCCN3CCC[C@@H]([C@H]23)[C@H]1CCCC(=O)N1CCN(c2ccccn2)CC1,1,10%,-8%,32µM*
Cc1noc(C)c1CCC(=O)NC1CCCc2c1[nH]c1ccccc21 (stereo not drawn),3,-5%,-2%,28µM*
COc1ccccc1C(=O)N1CCCN(c2nnc3cccc(C)n23)CC1,11,11%,-27%,25µM*
CCCCCCCCCCCCCCCCCC(=O)O,-7,-3%[23.9 µM],-41%[25.6 µM],nt
CCSc1ncc(CN2CCN(c3ccc4nccn4n3)CC2)cn1,14,3%,-31%,28µM*
C#CCNC(=O)c1cc(-c2ccc(OC)cc2)nc2c1cnn2C,-10,nt,nt,nt
O=[S+]1([O-])NC2(CCCN(Cc3ccc(C(F)(F)F)cc3)C2)COc2ccccc21 (stereo not drawn),-5,-3%,-2%,?
CNC(=O)C1CCCCN1Cc1ccc(-c2ccccc2OC)cc1 (stereo not drawn),8,nt,nt,nt
COc1ccc(C(=O)Nc2ccc(-c3noc([C@@H]4CCCN4C)n3)cn2)cc1,-14,-16%[87.6 µM],6%[87.6 µM],i
Cc1noc2c(-c3cccnc3NCCN3CCOCC3)cc(-c3ccccc3)nc12,-15,-4%[87.6 µM],?,35µM*
Cc1cc(C)cc(C(=O)NCc2nnc3c(-c4nc(C)no4)cccn23)c1,5,-6%,4%,?
COc1cncc(N2C[C@H]3[C@H](C2)[S+](=O)([O-])C(C)(C)C(=O)N3Cc2ccccc2)c1,-5,-9%[87.6 µM],?,7.1µM*
O=C(CSc1nnc(N2CCOCC2)n1-c1cccc(F)c1)N(C1=CCCCC1)C1CC1,nt,nt,nt,i
O=c1c2nc(-c3ccc(Cl)cc3)ccc2ncn1Cc1ccccn1,6,-22%[87.6 µM],5%[87.6 µM],35µM*
O=C1C2CCCN2C(=O)N1Cc1coc(-c2cccc(F)c2)n1 (stereo not drawn),nt,nt,nt,i
COc1cccc(CNC(=O)Cn2c(N3CCc4ccccc4C3)nc(C)cc2=O)c1,11,-19%,?,35µM*
O=C1CC2CCN(C(=O)c3ccc(F)cc3)CC2CCN1 (stereo not drawn),-10,-3%[87.6 µM],-6%[87.6 µM],i
CNC(=O)c1c(F)cccc1Nc1nc(Nc2cc3c(cc2OC)CCN3C(=O)CN(C)C)nc2[nH]ccc12,-5,-17%,14µM*,nt
SMILES,IP6K1 inh,SNCA viab count,SNCA expr inhib,KDM5B inh
COc1nccnc1NC1CCN(C(=O)c2ccco2)CC1,10,3%,3%,25µM*
O=S(=O)(NCc1cn2ccsc2n1)c1ccccc1,nt,nt,nt,i
CC(=O)NC(CO)C(=O)N1CCc2onc(-c3cccc4ccccc34)c2C1 (stereo not drawn),4,-11%,7%,32µM*
O=C(Cc1cccs1)N1CCC2(CC1)N=C(c1ccc(Cl)cc1)NO2,-6,-22%,?,25µM*
CN(C(=O)Nc1cccc(Cl)c1)C(c1ccc(Cl)cc1)c1nccn1C (stereo not drawn),nt,nt,nt,i
COc1ccc2[nH]c(=O)c(CCC(=O)NCCCN3CCCCC3C)cc2c1 (stereo not drawn),30,8%,28%,28µM*
